Screening results as filed in PubChem.
The full list was thinned out, with hits kept by preference.
SARS PLP yeast = qHTS of Yeast-based Assay for SARS-CoV PLP; hit rate 0.19% among 330,000; S. cerevisiae expressing SARS-CoV PLpro, growth rescue; Potency, µM (highest dose often 32.9 µM), inactives show at the highest dose activity, positive = growth rescue, most hits filed as activators; calls by dose curve; note: potency is the fitted concentration of half-maximal effect; 0% is about no effect; nearly all actives have a fitted effect of over 55% in size
AMA1 RON2 block = qHTS for Inhibitors of AMA1-RON; Towards Development of Antimalarial Drug Lead: Primary Screen. Potency, µM (top dose mostly 58.2 µM), inactives show at the highest dose activity change, negative = inhibition, usual class: inhibitors. AlphaScreen AMA1-biotinylated RON2 peptide binding. hit rate 0.2% among 360,000;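 note: potency is the fitted concentration of half-maximal effect; 0% = vehicle wells and -100% = peptide control; nearly all actives have a fitted effect of over 45% in size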
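AMA1 (3D7) with his tag at 25 nM final met compounds first, then biotinylated RON2 peptide at 25 nM; detection used donor plus acceptor beads, 10 µg/mL apiece, read by AlphaScreen after 30 min at room temperature.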
AmpC detergent = qHTS Inhibitors of AmpC Beta-Lactamase (assay with detergent); hit rate 0.041% among 370,000; P00811; AmpC hydrolysis of nitrocefin, absorbance 480 nm, 0.01% Triton; Potency, µM (top dose mostly 114 µM), without a hit: at the highest dose activity change, negative = inhibition, usual class: inhibitors;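 note: potency is the fitted concentration of half-maximal effect; 0% = no-compound wells and -100% = no-enzyme wells; nearly all actives have a fitted effect of over 25% in size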
Target sequence (P00811 whole entry, looked up): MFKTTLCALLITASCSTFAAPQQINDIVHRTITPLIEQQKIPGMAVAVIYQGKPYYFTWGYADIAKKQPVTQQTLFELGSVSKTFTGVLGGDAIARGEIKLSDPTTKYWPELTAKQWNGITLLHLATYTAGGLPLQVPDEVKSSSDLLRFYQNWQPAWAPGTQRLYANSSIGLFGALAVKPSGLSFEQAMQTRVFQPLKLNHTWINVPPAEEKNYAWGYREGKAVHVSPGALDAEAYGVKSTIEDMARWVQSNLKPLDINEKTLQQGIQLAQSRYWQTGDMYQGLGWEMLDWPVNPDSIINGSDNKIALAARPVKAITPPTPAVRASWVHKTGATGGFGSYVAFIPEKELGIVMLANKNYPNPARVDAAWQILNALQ
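20 mM phosphate pH 7.0 + 0.01% (detergent screen) or 0.0001% Triton X-100; 5.3 nM AmpC reagent; cpd preinc 15 min RT; nitrocefin (800 uM stock) to start; A480 q20 s × 4 min; Activity was normalised to no-enzyme and no-compound control wells.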
Shiga toxin inh = A qHTS for Small Molecule Inhibitors of Shiga Toxin. Vero cells, Shiga toxin protein synthesis inhibition reporter. hit rate 9.2% among 290,000. inhibition, % at 38.7 µM; in the data active = inhibition mostly above about 28%, no sharp cut-off; inactive = mostly below about 43%; note: 0% is about no effect
Cycloheximide cs = Cycloheximide Counterscreen for Small Molecule Inhibitors of Shiga Toxin. cell reporter, cycloheximide protein synthesis inhibition counterscreen. AID 2314, 2010. max response, %. hit rate 12% among 300,000; in the data active = max response mostly above about 13%, no sharp cut-off; inactive = mostly below about 14%; note: read at 38.3 µM for the half of the compounds with a filed dose; 0% is about no effect
AmpC no deterg = qHTS Inhibitors of AmpC Beta-Lactamase (assay without detergent); P00811; Potency, µM (titrated, usually from 57.1 µM), for inactives: at the highest dose activity change, negative = inhibition, most hits filed as inhibitors; AmpC nitrocefin hydrolysis, absorbance 480 nm, 0.0001% Triton; hit rate 0.52% among 330,000;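 note: potency is the fitted concentration of half-maximal effect; plate controls were no compound for no effect and no enzyme for full effect; nearly all actives have a fitted effect of over 20% in size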
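AmpC (5.3 nM in the dispensed reagent) in 20 mM phosphate pH 7.0 with 0.01% (detergent screen) or 0.0001% Triton X-100 was preincubated with compounds for 15 min at room temperature. Nitrocefin was then added from an 800 uM solution, and hydrolysis was followed at 480 nm.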
The depositor's hits bear a star; u = inconclusive; x = not tested or not shown; + = active, no number; ! = a repeat was not active; [ ] = another dose, or the depositor's remark. Unless noted, calls come from the whole dose curve; as a rule, active = well fitted curve in the direction sought with a large enough effect; inconclusive = small, poorly fitted or top-dose-only effect, or another doubt; inactive = no such curve, though single readings can be large; an effect the other way counts as inactive or inconclusive.

SMILES | SARS PLP yeast | AMA1 RON2 block | AmpC detergent | Shiga toxin inh | Cycloheximide cs | AmpC no deterg
O=C(CSc1nccn1-c1ccc(F)cc1)Nc1ccc2c(c1)OCO2 | -2% | u | -12% | 45 | 5 | -12%
COc1cc(SC)ccc1C(=O)NCCOc1ccc(C)c(C)c1 | -7% | -12% | u | -5 | 3 | -9%
Cc1ccc2[nH]c3c(NCc4ccccc4)ncnc3c2c1 | -3% | 12% | -9% | 80* | 39* | -29%
Cc1nn(CC(=O)Nc2cc(S(=O)(=O)N3CCOCC3)ccc2Cl)c(C)c1[N+](=O)[O-] | -3% | 1% | -4% | x | x | -13%
CCCCSc1nc2c(cnn2-c2ccccc2)c(=O)n1N | -2% | 53% | -11% | 94* | 42* | -6%
Cc1cccc(Cn2c(CN3CCC(C(=O)NC(C)C)CC3)cc3ccccc32)c1 | x | x | 9% | x | x | x
COCC1CCCCN1C(=O)c1ccc2oc(CCc3ccccc3)nc2c1 (centres undefined) | 0% | -10% | -10% | 94* | 37* | 108%
O=C(Nc1ccc(Cl)cn1)c1cccnc1 | -3% | 6% | u | 3 | 15* | -15%
Cn1ccc(C(=O)N/N=C/c2cccnc2)n1 | -3% | 0% | -9% | 45* | 18* | -2%
CCN(Cc1ccccc1)C(=O)c1cc2c(=O)oc3ccc(C)cc3c2s1 | 4% | 0% | 16% | 2 | 4 | 11%
COC(=O)[C@@H]1CCCN1C(=O)CCc1nnc(CCC2CCCCC2)o1 | 0% | -9% | 2% | 74* | 34* | 31%
Cc1ccc(NC(=O)c2ccc(=O)[nH]n2)cc1C | 12% | 1% | -3% | 100* | 48* | -12%
COc1ccc(CCn2c(-c3ccco3)nc3nc4ccccc4nc32)cc1 | -7% | -4% | -12% | 43* | 13 | 12%
Nc1nc(SCC(=O)N2CCCc3ccccc32)[nH]c(=O)c1-c1ccccc1 | 3% | -4% | -1% | 54* | 34* | -12%
Nc1cc(OCc2ccccc2)ccc1OCc1ccccc1 | x | -27% | x | x | x | x
CNCCCOc1cccc(OC(C)C)c1 | -10% | 16% | 0% | 141* | 19* | -7%
CCOC(=O)c1c(CSc2ccc(CC)cc2)oc2ccc(O)c(CN(C)C)c12 | 11% | -15% | -1% | -10 | -6 | 109%
CC(C)(C)CC(C)(C)NC(=S)Nc1ccc(S(=O)(=O)N2CCOCC2)cc1 | 5% | 36% | u | -6 | -1 | -29%
O=C(N/N=C/c1cccnc1)c1ccc(F)cc1 | -2% | -10% | 0% | 38 | 11* | -10%
COc1ccccc1CNC(=O)CSc1nc2nc(C)c(Cc3ccccc3Cl)c(C)n2n1 | x | x | 5% | x | x | x
COc1ccc(CCc2nc(C)ccc2O)cc1 | 25% | 7% | 2% | +! | 37* | -15%
O=C(Nc1ccc([N+](=O)[O-])cc1)c1ccccc1 | -2% | -8% | 3% | 73* | 47* | -42%
CC(C)(C)n1nnnc1C(c1ccccn1)N1CCN(C(c2ccccc2)c2ccccc2)CC1 (centres undefined) | 0% | 4% | 4% | 4 | 4 | 155%
COc1ccc(-n2nnnc2SCc2nc3ccccc3s2)cc1 | 4% | 15% | -9% | 99* | 68* | -13%
CC(=O)c1cccc(NC(=O)c2cccc(S(=O)(=O)N(C)C)c2)c1 | 2% | 0% | 2% | 8 | 13* | -26%
SMILES | SARS PLP yeast | AMA1 RON2 block | AmpC detergent | Shiga toxin inh | Cycloheximide cs | AmpC no deterg
O=C(Nc1ccc(F)cc1)C(=O)C1C(=O)Nc2ccccc21 (centres undefined) | -1% | -7% | -5% | 55* | 14 | -6%
Cc1ccc(Cn2ccc(C3CC3)n2)cc1 | 1% | -9% | u | 52 | 62* | -44%
COc1ccc(CCNS(=O)(=O)c2ccc(Br)s2)cc1 | -2% | -2% | 1% | 39* | 29* | 66%
Cc1ccnc(NS(=O)(=O)c2ccc(NC(=O)c3ccc(N4C(=O)CCC4=O)cc3)cc2)n1 | 6% | 30% | -8% | -6 | -1 | -55%
O=C(NC1=NCCS1)c1sc2cc(Cl)cc(Cl)c2c1Cl | -27% | 71% | -8% | 9 | -3 | -16%
CCC(CC)NC(=O)Nc1ccc(F)c(Cl)c1 | -2% | 12% | -11% | 57 | 9 | -21%
CC1CC(=O)c2cnc(NCc3ccco3)nc2C1 (centres undefined) | 5% | -7% | u | 53 | 16* | -23%
Cc1ccc2nc(NCc3ccc(F)cc3)c3nncn3c2c1 | -7% | 26% | 11% | -5 | 2 | -12%
O=C(NCCCc1ccccc1)c1cccc([N+](=O)[O-])c1 | -11% | -7% | u | 34 | 22* | -8%
CNC(=S)N1N=C(c2ccc(Br)cc2)CC1c1ccc(OC)cc1 (centres undefined) | 0% | 33% | -14% | 19 | 8 | -6%
O=C(Nc1ccc(N2CCCC2)cc1)c1ccc(Cl)cc1Cl | 2% | -11% | 1% | 47* | 47* | -19%
O=C(CSc1nnc(Cc2ccccc2)o1)c1ccc(F)cc1 | 0% | 4% | 4% | 19 | 8.0* | -33%
CCC(=O)N1c2ccccc2CC1C(=O)NCc1cc(OC)ccc1OC (centres undefined) | x | x | 14% | x | x | x
CCCCCCCCSc1nnc(-c2ccc(OC)cc2)o1 | 0% | 19% | 0% | -7 | -4 | -10%
CN(C)c1ccc(NC(=S)NCC2CCCO2)cc1 (centres undefined) | 20% | -25% | -11% | 39* | 42* | -28%
COc1cc(NC(=O)c2nccnc2N)cc(C(=O)Nc2cccc(C(F)(F)F)c2)c1 | 1% | 1% | 0% | -3 | -2 | 60%
Cc1ccc(CSc2nnc(SCC(=O)N/N=C/c3c(C)nn(-c4ccccc4)c3C)s2)cc1 | -4% | -14% | -8% | 120* | 76* | -26%
CCC1CCCCN1Cc1nc2ccccc2c(=O)n1CC(C)=O (centres undefined) | 0% | 6% | 5% | 75* | 34* | 10%
O=C(NCCc1ccc(Cl)cc1)c1ccc2nccnc2c1 | 6% | -11% | 1% | 67* | 52* | 14%
O=C(Nc1ccc(N2CCCCC2)c(Cl)c1)c1ccc2c(c1)OCCO2 | -31% | -4% | 4% | 57 | 45* | -33%
Cc1ccccc1NC(=O)Cn1c(=O)sc2ccccc21 | -2% | -7% | 4% | 34 | 1 | -27%
Cc1cc2cc(C(c3nnnn3Cc3ccco3)N3CCCCC3)c(=O)[nH]c2cc1C (centres undefined) | -4% | -12% | 3% | -11 | -3 | -18%
Cc1ccc2c(c1)[nH]c1c(=O)n(Cc3ccco3)cnc12 | -4% | 5% | -2% | 35 | 21* | -8%
